Source: PubChem BioAssay AID1489 (National Center for Advancing Translational Sciences (NCATS), 2009)
Inconclusive results are not listed. Where a call stands in place of a potency, no number is given. Calls of active or inactive are those of the source. The call rests on the fitted dose curve; in most records, active means well fitted antagonist curve with a large enough effect in the main read-out, with a control signal flat; inconclusive means small, poorly fitted or top-dose-only effect; inactive means no such curve, though single readings can be large or run the other way.

biological target: Neuropeptide S receptor (Homo sapiens) (UniProt Q6W5P4); test: Confirmation Concentration-Response Assay for Antagonists of the Neuropeptide S Receptor: Calcium Signal Transduction; settings: CHO-NPSR cells, NPS-induced calcium flux, FDSS; series mostly up to 19.3 µM
Description: NIH Chemical Genomics Center [NCGC] NIH Molecular Libraries Probe Production centers Network [MLPCN] MLPCN Grant: X01-DA026210-01 Assay Submitter (PI): Heilig, Markus Alexander NCGC Assay Overview: Neuropeptide S receptor (NPSR), previously known as GPR154, is a recently de-orphanized G protein coupled receptor. Its endogenous ligand is the 20 amino acids peptide Neuropeptide S (NPS). […] NPS and its receptor are found in various tissues. Specifically they are highly expressed in brain areas that have been implicated in modulation of arousal, stress and anxiety. Central administration of NPS in mice produces an unusual profile of activity by inducing wakefulness and arousal, while at the same time suppressing anxiety. Therefore, NPSR may represent a novel drug target for the treatment of sleep and anxiety disorders. To identify NPSR antagonists, we developed a cell-based assay with transfected NPS receptor. NPS can stimulate the production of cAMP as well as release intracellular calcium in Chinese hamster ovary cells stably expressing NPS receptor. This change in intracellular calcium can be detected using a calcium indicator dye on a calcium imaging plate reader system (FDSS).
NCGC Assay Protocol Summary: A Chinese hamster ovary (CHO) cell line stably expressing the NPS receptor (CHO-NPSR) was obtained from Dr. Heilig lab at NIAAA and maintained in F-12 Kaighn's media (Invitrogen, Carlsbad, CA, 21127) supplemented with 10 % FBS, 100 units/ml penicillin, 100 ug/ml streptomycin and 250 ug/ml geneticin at 37C, 5% CO2 in a humidified atmosphere. Before the assay, aliquots of cells were frozen and stored at -135C. The assay was performed on a FDSS-7000 kinetic plate reader in 1536-well format. For both agonist (1-220s) and antagonist (221-400s) phases, the maximums of kinetic fluorescence responses were converted separately into text files using the instrument's software data export utility. Data for agonist response were normalized to the controls for basal activity (DMSO only) and 100% activation (NPS). […] AC50 values were determined from concentration-response data modeled with the standard Hill equation. NPS 1536-well FDSS assay protocol: (1) Frozen CHO-NPSR cells were thaw, washed once with fresh media and resuspended in F-12 Kaighn's media supplemented with 10 % FBS, 100 units/ml penicillin and 100 ug/ml streptomycin. Cells were plated at 3 ul/well (1200 cells) to black, clear-bottom, tissue-culture treated 1536-well plates, and then cultured at 37C, 5 % CO2 for 16 to 30 hours. (2) Add 3 ul of calcium dye (from High Performance PBX Calcium Assay Kit, BD Biosciences). The calcium dye was prepared according to the manufactory's instruction. (3) Incubation at 37C, 5 % CO2 for 60 to 120 min. (4) Load plates to FDSS-7000. The following steps were performed on FDSS-7000. (5) Record fluorescent background (Ex 480 nm, Em 520-560 nm) for 10 s. (6) Add 23 nl/well of compound in DMSO solution. The final titration for each compound was between 0.6 nM and 46 uM. Record agonist response for 210 s. (7) Add 2 ul of stimulation reagent (1X HBSS buffer, 0.1% BSA, 60 nM NPS). Record antagonist response for 140 s. Keywords: MLSMR, MLPCN, NIH Roadmap, qHTS, NCGC, NPS, Neuropeptide S Antagonists

Neuropeptide S receptor (Homo sapiens), sequence (Q6W5P4 whole entry, looked up): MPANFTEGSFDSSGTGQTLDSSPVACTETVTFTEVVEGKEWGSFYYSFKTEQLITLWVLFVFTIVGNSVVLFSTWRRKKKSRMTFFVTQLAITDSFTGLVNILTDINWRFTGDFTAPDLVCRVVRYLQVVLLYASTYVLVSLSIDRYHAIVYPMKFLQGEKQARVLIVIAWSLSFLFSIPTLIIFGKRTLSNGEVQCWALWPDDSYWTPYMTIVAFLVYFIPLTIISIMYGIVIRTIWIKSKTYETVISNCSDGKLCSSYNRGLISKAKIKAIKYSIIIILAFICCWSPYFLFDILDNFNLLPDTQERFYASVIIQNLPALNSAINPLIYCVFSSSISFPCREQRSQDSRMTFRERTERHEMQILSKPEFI

Row | SMILES | Potency
1 | COC(=O)c1ccc(C(=O)OC)c(NC(=O)CSc2cccc[n+]2[O-])c1 | inactive
2 | CC(=O)n1nc2nc(C)cc(C)c2c1N | inactive
3 | CCCCCN1C=CC=C/C1=C\C=C(C#N)C#N | inactive
4 | c1ccc(-c2ccc(-c3nc(-c4cccnc4)no3)cc2)cc1 | inactive
5 | C=CCOc1c(Cl)cc(CNc2ccc(N(C)C)cc2)cc1OC | inactive
6 | O=c1cc(CNCCCO)c2ccccc2[nH]1 | inactive
7 | O=C(c1ccccc1-c1nc2ccccc2[nH]1)N1CCCCC1 | inactive
8 | O=C(CSc1n[nH]c(-c2cccnc2)n1)Nc1ccnc2ccccc12 | inactive
9 | COc1ccc(C2c3c(ncn(CCN4CCOCC4)c3=N)Oc3ccc4ccccc4c32)cc1OC (stereo not given) | 1580 nM (active)
10 | Cc1ccc2nc3ccc(N4CCCCCCC4)nn3c(=O)c2c1 | inactive
11 | Brc1ccc(CSc2ncn[nH]2)cc1 | inactive
12 | COc1ccccc1-c1nnc(SC2CCc3ccccc3NC2=O)s1 (stereo not given) | inactive
13 | N#CC(C#N)=c1ccc2c(c1)NC1(CCCCC1)N=2 | inactive
14 | CS(=O)(=O)c1nc(-c2ccccc2)cc(C(F)(F)F)n1 | 7940 nM (active)
15 | S=C(Nc1ccccc1)Nc1nccs1 | inactive
16 | Cc1ccc(-c2ccc(/C=C3\C(=O)ON=C3c3ccccc3)o2)c([N+](=O)[O-])c1 | 2820 nM (active)
17 | CN(C)C(=O)Oc1cccc([N+](C)(C)C)c1 | inactive
18 | C/C(=N\Nc1ncc(Cl)cc1Cl)c1ccccn1 | 2510 nM (active)
19 | NC(=O)OCC(COC(N)=O)c1ccccc1 | inactive
20 | Cc1ccc(NC(=S)NNC(C)(C)C)cc1 | inactive

Row | SMILES | Potency
21 | COCCCn1cnc2c(c1=O)c1nc3ccccc3nc1n2CCc1ccccc1 | inactive
22 | Cn1nc(-c2ccc(Cl)cc2)nc2c(=O)n(C)c(=O)nc1-2 | inactive
23 | O=C(O)CCCCCNc1nc(=S)[nH]c2ccccc12 | inactive
24 | C=CCNC(=O)/C(C#N)=C/c1cn(-c2ccccc2)nc1-c1ccc(OC)c([N+](=O)[O-])c1 | inactive
25 | CCn1cc(C(=O)NCC2CCCO2)c(=O)c2cc(S(=O)(=O)N3CCCCCC3)ccc21 (stereo not given) | inactive
26 | Cc1cc(C)n(-c2nc(NC(C)C)nc(NC(C)C)n2)n1 | inactive
27 | Cc1ccc(Cn2cc(SCC(=O)Nc3nccs3)c3ccccc32)cc1 | inactive
28 | Cc1oc2c(c1C(=O)NCc1cccnc1)C(=O)c1ccccc1C2=O | inactive
29 | COCCCn1c(SCc2cc(=O)[nH]c3ccccc23)nnc1-c1ccco1 | inactive
30 | C/C(=N\NC(=S)NC1CCCCC1)c1c(F)cccc1F | inactive
31 | c1cncc(-c2nc(-c3ccco3)cs2)c1 | inactive
32 | CC(=O)c1sc(N/N=C\c2ccccc2O)nc1C | 1120 nM (active)
33 | Oc1ccc(N=Nc2nccs2)c(O)c1 | inactive
34 | Cn1c(C(=O)NCCN2CCc3ccccc3C2)cc2c(=O)[nH]c3ccccc3c21 | inactive
35 | O=C1Nc2ccc(S(=O)(=O)N3CCCC3C(=O)O)c3cccc1c23 (stereo not given) | inactive
36 | O=C(N1CCOCC1)C1(c2ccc(Cl)cc2)CCCC1 | inactive
37 | O=C(/C=C/c1ccco1)NC(=S)Nc1nc(-c2ccc3ccccc3c2)cs1 | inactive
38 | O=C(O)c1cccc(Nc2ncnc3ccccc23)c1 | inactive
39 | COc1ccc(C(=O)N(Cc2ccco2)Cc2cccs2)c(O)c1 | inactive
40 | O=C(/C(=C/c1ccc(Cl)cc1)c1nc2ccccc2[nH]1)c1cccs1 | 8910 nM (active)
